{
  "source": "PubChem BioAssay (NCATS)",
  "note": "Records with an inconclusive call do not appear. Values without a mark were called inactive. The source made the active and inactive calls. The call rests on the fitted dose curve; in most records, active means well fitted cell-killing curve with a large enough effect; inconclusive means small, poorly fitted or top-dose-only effect; inactive means flat fitted curve, though single readings scatter.",
  "data": [
    {"assay": "J3T Cancer Cell Toxicity qHTS against the NCATS CANVASS Library (AID 1347371); further: potency means the concentration at half of the fitted maximal effect;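 on activity change, negative = cytotoxicity: J3T is a canine glioma cancer cell line seeded at 500 cells per well; on the % scale 0 is the no-effect control and ±100 the full control effect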", "conditions": "J3T dog glioma viability, ATP luminescence, 72 h; series mostly up to 46.1 µM; activity change, negative = cytotoxicity: at the top concentration", "from_the_text": "Natural products and their derivatives continue to be wellsprings of nascent therapeutic potential. However, many laboratories have limited resources for biological evaluation, leaving their previously isolated or synthesized compounds largely or completely untested. To address this issue, the Canvass library of natural products was assembled (https://tripod.nih.gov/canvass), in collaboration with academic and industry researchers, for quantitative high-throughput screening (qHTS) across a diverse set of cell-based and biochemical assays. The pure (>85% purity by liquid chromatography/mass spectrometry [LC/MS]) Canvass library of 346 natural products were submitted by 45 academic laboratories and companies around the world. We collected pure natural products to circumvent deconvolution and structure elucidation due to time and resource limitations. The library was formatted into 1536-well plates and evaluated in 50 qHTS (in an 11-pnt concentration series) bioassays with broad scope of disease-relevant mechanisms. The resulting data set from 50 different assays was then systematically analyzed to identify overall trends and specific natural products with interesting biological activities. Reported herein are the results of each individual qHTS and their corresponding assay protocol. This assay uses ATP (luminescence) content to measure the cytotoxiciy of compounds on J3T dog glioma cancer cell line. National Center for Advancing Translational Sciences (NCATS), Rockville, MD National Institute of Health (NIH), Bethesda, Maryland\nCancer Cell Toxicity qHTS protocol: for cell lines G06, J3T, and SDT. 1. In a 1536 well, tissue culture treated white solid bottom plates (Corning 7494), 5 uL of J3T cell solution (final concentration of 500 cells / well) was dispensed using the Multidrop Combi dispenser (Thermo Fisher Scientific) into columns 2, 3, 5-48. 2. Control and Compounds were pin transferred (~23nL volume) to the assay plates via Wako Pin-tool (Wako Automation, Richmond VA) equipped with a 1536 pin head. The compounds were transferred to columns 5-48 resulting in a final concentration ranging from 0.17nM to 103uM. Dose response titration of Bortezomib was pin transferred into column 2 (1mM; 1:2 dilution; 16 points) resulting to a final concentration range of 0.1nM - 4.6uM. 3. The assay plates were further incubated in the at 37C, 5% CO2, 95% Rh for 72 hr. 4. After incubation, 3 uL of CellTiterGlo reagent (Promega) was added to the assay plates (column 1-48, rows 1-32) and centrifuged for 15 sec at 1000 rpm to remove bubbles. 5. Luminescence signal was acquired via the ViewLux plate reader (PerkinElmer) using a clear emission filter, 2 sec exposure, and 1x binning settings.", "values": [
      {"compound": "CC[N@@+]1([O-])C[C@]2(C)CC[C@@H](O)[C@@]34C5C[C@H]6CC[C@@]5(C(C[C@H]23)C41)[C@H](O)[C@@]6(O)CO", "note": "(stereo partly drawn)", "activity change, negative = cytotoxicity": "1.77%"},
      {"compound": "c1ccc2c3c([nH]c2c1)CNCC3", "activity change, negative = cytotoxicity": "-11.8%"},
      {"compound": "CN1C(=O)[C@]23CC4C(C)(C)[C@@]5(C[C@@]41CN2CC[C@@]3(C)O)C(=O)Nc1c5ccc2c1OC=CC(C)(C)O2", "note": "(stereo partly drawn)", "activity change, negative = cytotoxicity": "-17.6%"},
      {"compound": "COc1ccc2c3c([nH]c2c1)C(C)=NCC3", "activity change, negative = cytotoxicity": "3.88%"},
      {"compound": "CN(C)Cc1c[nH]c2ccccc12", "activity change, negative = cytotoxicity": "2.5%"},
      {"compound": "CC=C1CN(C=O)[C@H]2C[C@@H]1[C@@H](C(=O)OC)[C@@]13CCOC21Nc1ccccc13", "note": "(stereo partly drawn)", "activity change, negative = cytotoxicity": "-17.3%"},
      {"compound": "CNCCc1ccc(O)cc1", "outcome": "inactive"},
      {"compound": "CCCC[C@@H]1CC[C@H]2CCCC(CCC)N12", "note": "(stereo partly drawn)", "activity change, negative = cytotoxicity": "-6.6%"},
      {"compound": "CNCCc1ccccc1", "activity change, negative = cytotoxicity": "-5.58%"},
      {"compound": "C[C@@H]1CC[C@@H](c2ccoc2)N2C[C@@]3(CC[C@@H]12)CS[C@@]1(CC[C@H]2[C@H](C)CC[C@@H](c4ccoc4)N2[C@@H]1O)C3", "Potency": "9.35 µM (active)"},
      {"compound": "O=C(c1ccccc1O)c1[nH]c(Cl)c(Cl)c1-n1c(C(=O)c2ccccc2O)cc(Cl)c1Cl", "Potency": "2.96 µM (active)"},
      {"compound": "CO[C@H](c1ccccc1)[C@H]1NC(=O)C(C)NC(=O)C(C[C@@H](C)CO)N(C)C(=O)[C@@H](C(O)c2cn(C(C)(C)C3CO3)c3ccccc23)NC(=O)C(C(C)C=C(C)C)NC(=O)C(CC(C)C)N(C)C(=O)C(C(C)C)NC1=O", "note": "(stereo partly drawn)", "activity change, negative = cytotoxicity": "-1.85% [at 27.5 µM]"},
      {"compound": "CCN1C[C@]2(C)CC[C@@H](O)[C@]34C1[C@H](C[C@H]23)C12CCC(CC14)[C@](O)(CO)[C@H]2O", "note": "(stereo partly drawn)", "outcome": "inactive"},
      {"compound": "C[C@]12CC(O)C3[C@@H](CCC4C[C@@H](O)CC[C@@]43CO)[C@@]1(O)CCC2C1=CC(=O)OC1", "note": "(stereo partly drawn)", "activity change, negative = cytotoxicity": "-0.114%"},
      {"compound": "NCCc1ccccc1", "activity change, negative = cytotoxicity": "1.49%"},
      {"compound": "CCC(=O)CCCCC[C@@H]1NC(=O)[C@H]2CCCCN2C(=O)[C@H]([C@@H](C)CC)NC(=O)[C@H](Cc2cn(OC)c3ccccc23)NC1=O", "Potency": "5.9 µM (active)"},
      {"compound": "COc1ccc(C23Oc4cc(OC)cc(OC)c4[C@](O)([C@H](c4ccccc4)C2C(=O)NCCCCNC(=O)c2ccccc2)[C@@H]3O)cc1", "note": "(stereo partly drawn)", "activity change, negative = cytotoxicity": "3.88%"},
      {"compound": "CO[C@@H](/C=C/CC/C=C/C(=O)O)[C@@H](O)[C@H](C)[C@@H](O)/C(C)=C/[C@H](C)C(=O)CCCC1CC(=O)NC(=O)C1", "activity change, negative = cytotoxicity": "2.12%"},
      {"compound": "CC1=CC2CC[C@@H]3[C@@H](C)C[C@H](C)[C@@H](C1)N23", "note": "(stereo partly drawn)", "activity change, negative = cytotoxicity": "3.51%"},
      {"compound": "CNCCc1c[nH]c2ccccc12", "activity change, negative = cytotoxicity": "-2.51%"},
      {"compound": "CCC[C@H]1CC[C@H]2[C@H](C)CCC[C@H]2N1", "activity change, negative = cytotoxicity": "1.39%"},
      {"compound": "CCN1C[C@]2(C)CC[C@H](O)[C@]34C1C(C[C@H]23)[C@@]12CC[C@H](CC14)[C@](O)(COC(=O)c1ccc(OC)c(OC)c1)[C@H]2O", "note": "(stereo partly drawn)", "activity change, negative = cytotoxicity": "-9.33%"},
      {"compound": "CC[C@@H]1CN2CC[C@@]3(O)C(=Nc4cccc(OC)c43)[C@@H]2C[C@@H]1/C(=C\\OC)C(=O)OC", "activity change, negative = cytotoxicity": "14%"},
      {"compound": "COC(=O)C1=C2Nc3ccccc3[C@@]23CCN2CC(C(C)=O)C1C[C@H]23", "note": "(stereo partly drawn)", "activity change, negative = cytotoxicity": "-3.64%"},
      {"compound": "CC(=O)N[C@H]1CCN2CCC[C@H]12", "activity change, negative = cytotoxicity": "5.72% [at 103 µM]"},
      {"compound": "C/C=C1/CN2CC[C@]34C(=Nc5ccccc53)[C@@H]2C[C@@H]1[C@H]4C(=O)OC", "outcome": "inactive [at 91.4 µM]"},
      {"compound": "CO[C@@H](/C=C/CC/C=C/C(=O)O)[C@@H](O)[C@H](C)/C=C(\\C)[C@@H](O)[C@H](C)C(=O)CCCC1CC(=O)NC(=O)C1", "activity change, negative = cytotoxicity": "-4.47%"},
      {"compound": "CC1=CC(=O)C2=C(C)C[C@H](O)[C@@H]3[C@H](OC(=O)[C@@H]3C)[C@@H]12", "activity change, negative = cytotoxicity": "1.69%"}
    ]}
  ]
}
